Reference: PMC5540273 (PLoS ONE, 2017)

Each compound was assayed on SYK. Conditions: concentration: 1 μM, replicates: in singlicate; n = 1.
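Note: KINOMEscan kinase panel screen.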

| Structure (SMILES) | %Inh [%] |
| --- | --- |
| c1ccc(Oc2ccc(Nc3ccnc4cc(-c5ccc(CNCCN6CCOCC6)o5)ccc34)cc2)nc1 [GW567145] | 14 |
| Cn1cc(-c2[nH]c3cc(NC(=O)[C@H](N)C4CCCCC4)cc4c3c2C=NNC4=O)cn1 | 55 |
| O=C(Nc1cccc(-c2nn3ccccc3c2-c2ccnc(Nc3cccc(F)c3)n2)c1)c1c(F)ccc(F)c1Cl [GSK357952] | 16 |
| Cc1ccc(C)c(NC(=O)NC2CCN(c3ccnc(Nc4ccc(F)cc4)n3)C2)c1 (stereo not drawn) [GSK1379720] | 16 |
| O=C(Nc1n[nH]c2cc(-c3ccoc3)ccc12)C1CC1 [SB-738481] | 2 |
| COc1cccc(C(=O)Nc2cccc(Oc3ccc4nc(NC(=O)C5CC5)cn4n3)c2)c1 | 12 |
| Cc1ccc(S(=O)(=O)Nc2ccc(Nc3nccc(Nc4cccc5[nH]ncc45)n3)cc2)cc1 [GSK581271] | 31 |
| CN(C)Cc1ccc(-c2ccc3c(Nc4ccc(Oc5ccccn5)cc4)ccnc3c2)o1 [GW567148] | 0 |
| Nc1ncc(-c2ccc3nccc(-c4ccncc4)c3c2)cc1S(=O)(=O)N1CCOCC1 [GSK1627798] | 12 |
| CC(=O)Nc1nc2cnc(Nc3cc(NC(=O)c4cccc(C5(C#N)CC5)c4Cl)ccc3C)nc2s1 | 5 |
| Cl.Cl.NCC(NC(=O)c1cc(-c2ccccc2)c(-c2ccnc3[nH]ccc23)s1)c1ccccc1 (stereo not drawn) [GSK1321561] | 5 |
| COc1cccc(C2=C(Nc3ccc(Cl)c(C(=O)O)c3)C(=O)NC2=O)c1 [SB-390769] | 34 |
